Most compounds without a hit are left out; they make up all but 14% or so of the library.
LmPK inhibitor = LmPK (Leishmania mexicana) enzyme inhibition. Q27686. 0.37% of 290,000 active. purified LmPK, Kinase-Glo ATP luminescence, 1 h. Potency, µM (top dose mostly 57.5 µM), for inactives: at the top dose activity change, negative = inhibition, most hits filed as inhibitors; also: potency is read from the fitted curve at half-maximal effect; % is scaled to controls: 0 for no effect and ±100 for the full control effect
Target sequence (Q27686 whole entry, looked up): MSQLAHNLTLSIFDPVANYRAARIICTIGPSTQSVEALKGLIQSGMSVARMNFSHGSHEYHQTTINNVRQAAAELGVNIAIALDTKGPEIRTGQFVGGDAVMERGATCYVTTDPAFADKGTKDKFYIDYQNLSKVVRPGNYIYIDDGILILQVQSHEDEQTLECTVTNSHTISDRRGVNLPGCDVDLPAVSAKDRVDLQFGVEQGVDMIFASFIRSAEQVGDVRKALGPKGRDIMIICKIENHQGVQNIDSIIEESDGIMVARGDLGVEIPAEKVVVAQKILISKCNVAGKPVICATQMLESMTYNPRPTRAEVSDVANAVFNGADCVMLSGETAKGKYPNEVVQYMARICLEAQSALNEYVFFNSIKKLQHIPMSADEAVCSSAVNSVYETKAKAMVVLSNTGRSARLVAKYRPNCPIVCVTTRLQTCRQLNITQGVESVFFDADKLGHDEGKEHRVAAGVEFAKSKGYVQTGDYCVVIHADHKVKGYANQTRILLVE
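0.1 nM LmPK, 0.5 mM PEP, 0.1 mM ADP; 50 mM imidazole pH 7.2, 7 mM MgCl2, 50 mM KCl; 1 h RT. Kinase-Glo luminescence readout, normalized to no-enzyme (full inhibition) and uninhibited wells.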
NS1 inh = influenza NS1 inhibition; Potency, µM (series often up to 46.1 µM), for the others: top-dose activity, positive = more growth; 0.4% of 270,000 active; calls by dose curve; also: potency is read from the fitted curve at half-maximal effect; actives are rising curves; nearly all actives have a fitted effect of over 50% in size
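S. cerevisiae expressing influenza A NS1, grown in glucose, washed, then diluted 1:100 into pH 6.0 -URA galactose medium with 23 nl compound. Growth recovery read as OD600; NS1-free strain serves as control.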
CHX counter = counter-screen for Shiga toxin inhibitors: cycloheximide protein synthesis inhibition; cell reporter, cycloheximide protein synthesis inhibition counterscreen; max response, %; AID 2314; 12% of 300,000 active; in the data active = max response mostly above about 13%, no sharp cut-off; inactive = mostly below about 14%; also: read at 38.3 µM for the half of the compounds with a filed dose; 0% is about no effect
Giardia FBPA inh = inhibitors of Giardia lamblia fructose-1,6-bisphosphate aldolase; A8B2U2; 0.71% of 290,000 active; purified Giardia FBPA; Potency, µM (doses to about 59.6 µM), without a hit: at the highest dose activity, negative = inhibition, most hits filed as inhibitors; also: potency is read from the fitted curve at half-maximal effect; % is scaled to controls: 0 for no effect and ±100 for the full control effect; nearly all actives have a fitted effect of over 55% in size
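Giardia FBPA (40 nM reagent) was preincubated 10 min at RT with compound (up to 57.5 uM final), then substrate plus GAPDH/TPI/NAD/arsenate coupling system with diaphorase/resazurin was added; resorufin fluorescence (525/598 nm) was read after 20 min.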
Shiga inhibitor = Shiga toxin inhibition; 9.2% of 290,000 active; AID 2315; Vero cells, Shiga toxin protein synthesis inhibition reporter; inhibition, % at 38.7 µM; in the data active = inhibition mostly above about 28%, no sharp cut-off; inactive = mostly below about 43%; also: 0% is about no effect
* hit, by the source's call; ! = a repeat was not active; [ ] = remark or other dose. Unless noted, calls follow the shape of the dose curve; as a rule, active = well fitted curve in the direction sought with a large enough effect; inconclusive = small, poorly fitted or top-dose-only effect, or another doubt; inactive = no such curve, though single readings can be large; an effect the other way counts as inactive or inconclusive.

For CN(C)C(=O)CN1C(=O)NC(c2ccccc2)(c2ccccc2)C1=O the results were LmPK inhibitor -2%, NS1 inh -13%, CHX counter -4, Giardia FBPA inh 4% and Shiga inhibitor -11.
Screening Cc1ccc(NC(=O)c2ccc3nccnc3c2)c(C)c1 returned LmPK inhibitor 0%, NS1 inh 0%, CHX counter 23*, Giardia FBPA inh -9% and Shiga inhibitor 31*.
`c1ccc(-c2cccc(N3CC[C@@]4(CCCNC4)C3)c2)cc1` gave Giardia FBPA inh -3%.
For N#CC(C#N)=Cc1ccc(O)cc1 the results were CHX counter 20, Giardia FBPA inh -14% and Shiga inhibitor active!.
For Oc1ccc(Nc2nc(-c3cccs3)cs2)cc1 the results were LmPK inhibitor 5%, NS1 inh 18%, CHX counter -3, Giardia FBPA inh 6% and Shiga inhibitor 20.
Screening Cc1cc(NC(=O)CSCC(=O)OCc2nnc(-c3ccccc3)o2)no1 returned LmPK inhibitor -4%, NS1 inh 0%, CHX counter 16* and Shiga inhibitor 30.
`Cc1cc(Cl)c(S(=O)(=O)N/N=C/c2ccc3c(c2)OCO3)c(Cl)c1` gave LmPK inhibitor -13%, NS1 inh -196%, CHX counter 41*, Giardia FBPA inh -4% and Shiga inhibitor 54*.
For COc1ccc(NC(=O)Nc2ccccc2F)cc1Cl the results were LmPK inhibitor -2%, NS1 inh -6%, CHX counter 32*, Giardia FBPA inh 0% and Shiga inhibitor 99*.
For CC(C)(C)OC(=O)N1Cc2ccccc2C[C@H]1C(=O)NCC(=O)NCC1CCCO1 (stereo partly drawn) the results were LmPK inhibitor 5%, NS1 inh -9%, CHX counter 1, Giardia FBPA inh 3% and Shiga inhibitor -10.
For COc1ccc(C2CCCN2C(=S)Nc2ccc(C)cc2Cl)cc1OC (stereo not drawn) the results were LmPK inhibitor 5%, CHX counter 43, Giardia FBPA inh -13% and Shiga inhibitor 64*.
For COc1ccccc1-c1c(NC(=O)c2ccco2)n(C)c2ccccc2c1=O the results were LmPK inhibitor 4%, NS1 inh 6%, CHX counter 18*, Giardia FBPA inh -2% and Shiga inhibitor 36*.
For CCc1ccc(Nc2n[n+](-c3ccccc3)c(-c3ccc(SC)cc3)s2)cc1 the results were LmPK inhibitor -6%, NS1 inh 20%, CHX counter 33*, Giardia FBPA inh -25% and Shiga inhibitor 34*.
Screening CCOC(=O)N1CCC(NC(=O)c2ccc3c(c2)N(C)C(=O)/C(=C/c2cccc(OC)c2)S3)CC1 returned LmPK inhibitor -5%, NS1 inh 9%, CHX counter -3 and Shiga inhibitor -7.
Nc1nc(COc2ccc(Cl)cc2)cs1 was read as LmPK inhibitor -6%, NS1 inh 2%, CHX counter 33*, Giardia FBPA inh -5% and Shiga inhibitor 65*.
For COCCCNC(=S)N/N=C/c1ccc(O)cc1 the results were LmPK inhibitor 5%, NS1 inh 0%, CHX counter 0, Giardia FBPA inh -11% and Shiga inhibitor 15.
For Cc1ccc(-c2cn(-c3ccccc3)c(=S)[nH]2)cc1C the results were LmPK inhibitor -5%, NS1 inh -8%, CHX counter 64*, Giardia FBPA inh 21% and Shiga inhibitor 113*.
For Cn1cccc1/C=C1\SC(=S)N(Nc2ccccc2)C1=O the results were LmPK inhibitor 1%, NS1 inh 0%, CHX counter 37*, Giardia FBPA inh -1% and Shiga inhibitor 51*.
c1ccc(-c2cn3c(n2)-c2ccccc2C3)cc1 was read as LmPK inhibitor 5.6µM*, NS1 inh -28%, CHX counter 26*, Giardia FBPA inh -14% and Shiga inhibitor 45*.
COc1ccc(NS(=O)(=O)c2ccc3c(c2)N(C(C)=O)CCO3)cc1 was read as LmPK inhibitor 2%, NS1 inh -9%, CHX counter 7 and Shiga inhibitor -2.
`COc1ccc(NC(=S)N2CCCC2)cc1` gave LmPK inhibitor 2%, NS1 inh 6%, CHX counter 23, Giardia FBPA inh -10% and Shiga inhibitor 23.
`Cc1[nH]c2ccccc2c1C(=O)CSC(=S)N1CCOCC1` gave LmPK inhibitor -11%, NS1 inh 4%, CHX counter 17*, Giardia FBPA inh -10% and Shiga inhibitor 84*.
`O=C1CN(C(=O)c2cc3ccccc3o2)c2ccccc2N1` gave LmPK inhibitor -1%, NS1 inh -1%, CHX counter 18*, Giardia FBPA inh -16% and Shiga inhibitor 42*.
For CCN1CCc2nc(NC(=O)c3ccc4c(c3)OCCO4)sc2C1 the results were LmPK inhibitor -4%, NS1 inh 4%, CHX counter 33*, Giardia FBPA inh -1% and Shiga inhibitor 98*.
`O=c1c2[nH]c3ccccc3c2nc2n1CCCS2` gave LmPK inhibitor -4%, CHX counter 38*, Giardia FBPA inh 1% and Shiga inhibitor 74*.
For O=C(Nc1ccc(F)cc1)N1CCCCCC1 the results were LmPK inhibitor -6%, NS1 inh 0%, CHX counter 15*, Giardia FBPA inh -4% and Shiga inhibitor 31*.
`O=C(c1ccccc1)N1N=C(C(F)(F)F)CC1(O)c1ccccc1` (stereo not drawn) gave LmPK inhibitor 2%, NS1 inh -28%, CHX counter 1 and Giardia FBPA inh 2%.
CC(C)(C)n1[nH]c2c3c(ccc2c1=O)C(=O)c1ccccc1C3=O was read as LmPK inhibitor -3%, NS1 inh -8%, CHX counter 24*, Giardia FBPA inh inconclusive and Shiga inhibitor 44.
Screening COCCCNC(=S)NCCNc1nc2c(C)c(C)ccc2cc1C#N returned LmPK inhibitor 8%, NS1 inh 6%, CHX counter -2, Giardia FBPA inh -8% and Shiga inhibitor -14.

Screens deposited in PubChem by National Center for Advancing Translational Sciences (NCATS).
